In all, about 5,500 compounds went through this assay and about 2,000 (36%) were called active. Not shown: some 18% with an inconclusive outcome. This is one part of the list. A number with no mark means an inactive call. No stated cut-off is given here; in the data, active means normalized growth mostly below about 0.91 (no sharp cut-off); inconclusive means no clear call, values can overlap the other calls; inactive means mostly above about 0.92.
Assay: chemical genetic growth profiling, strain panel (AID 1159580);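 further: tested at 20 µM; growth read once vehicle control cultures reached saturation at 30 °C; 1 = growth at the plate median or of vehicle wells; lower values mean less growth of the strain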
Conditions: growth OD

For `COc1ccc2cc1Oc1ccc(cc1)C[C@H]1c3cc(c(OC)cc3CCN1C)Oc1c(OC)c(OC)cc3c1[C@H](C2)N(C)CC3`, which normalized growth (S. cerevisiae deletion strains, locus YKL009W, strain mrt4, hits give low values) is on record?
Its normalized growth is 1.02.

And the normalized growth (S. cerevisiae deletion strains, locus YKL068W, hits give low values)?
Its normalized growth is 1.01.

What about the normalized growth (S. cerevisiae deletion strains, locus YKL085W, strain MDH1 (second series), hits give low values) of the same compound?
Its normalized growth is 1.01.

What about the normalized growth (S. cerevisiae deletion strains, locus YKL085W, strain MDH1, hits give low values) of the same compound?
The normalized growth was 1.01.

What about the normalized growth (S. cerevisiae deletion strains, locus YKL160W, strain elf1, hits give low values) of the same compound?
The normalized growth was 0.99.

And the normalized growth (S. cerevisiae deletion strains, locus YKL190W, strain CNB1, hits give low values)?
Its normalized growth is 1.01.

And the normalized growth (S. cerevisiae deletion strains, locus YKR001C, strain vps1, hits give low values)?
The normalized growth was 0.973.

And the normalized growth (S. cerevisiae deletion strains, locus YKR026C, strain gcn3, hits give low values)?
Its normalized growth is 1.

And the normalized growth (S. cerevisiae deletion strains, locus YKR091W, strain srl3, hits give low values)?
The normalized growth was 1.

What about the normalized growth (S. cerevisiae deletion strains, locus YLL001W, strain dnm1, hits give low values) of the same compound?
Its normalized growth is 0.986.

And the normalized growth (S. cerevisiae deletion strains, locus YLL026W, hits give low values)?
Its normalized growth is 1.

And the normalized growth (S. cerevisiae deletion strains, locus YLL041C, strain sdh2, hits give low values)?
Its normalized growth is 1.

What about the normalized growth (S. cerevisiae deletion strains, locus YLR027C, strain aat2, hits give low values) of the same compound?
The normalized growth was 1.01.

And the normalized growth (S. cerevisiae deletion strains, locus YLR039C, strain RIC1, hits give low values)?
The normalized growth was 0.94.

What about the normalized growth (S. cerevisiae deletion strains, locus YLR058C, strain SHM2, hits give low values) of the same compound?
Its normalized growth is 1.01.

What about the normalized growth (S. cerevisiae deletion strains, locus YLR102C, strain apc9, hits give low values) of the same compound?
Its normalized growth is 1.01.

What about the normalized growth (S. cerevisiae deletion strains, locus YLR113W, strain HOG1, hits give low values) of the same compound?
Its normalized growth is 1.07.

What about the normalized growth (S. cerevisiae deletion strains, locus YLR221C, strain rsa3, hits give low values) of the same compound?
Its normalized growth is 1.01.

And the normalized growth (S. cerevisiae deletion strains, locus YLR258W, strain gsy2, hits give low values)?
The normalized growth was 1.01.

What about the normalized growth (S. cerevisiae deletion strains, locus YLR262C, strain YPT6 (second series), hits give low values) of the same compound?
Its normalized growth is 0.975.

And the normalized growth (S. cerevisiae deletion strains, locus YLR262C, strain YPT6, hits give low values)?
The normalized growth was 0.993.

What about the normalized growth (S. cerevisiae deletion strains, locus YLR268W, strain sec22, hits give low values) of the same compound?
The normalized growth was 1.01.

What about the normalized growth (S. cerevisiae deletion strains, locus YLR320W, strain mms22, hits give low values) of the same compound?
Its normalized growth is 0.987.

And the normalized growth (S. cerevisiae deletion strains, locus YLR330W, strain CHS5, hits give low values)?
The normalized growth was 1.02.

What about the normalized growth (S. cerevisiae deletion strains, locus YLR342W, strain FKS1 (second series), hits give low values) of the same compound?
The normalized growth was 0.885.

And the normalized growth (S. cerevisiae deletion strains, locus YLR342W, strain FKS1, hits give low values)?
The normalized growth was 1.01.

What about the normalized growth (S. cerevisiae deletion strains, locus YLR357W, strain rsc2, hits give low values) of the same compound?
The normalized growth was 0.977.

And the normalized growth (S. cerevisiae deletion strains, locus YLR370C, strain arc18, hits give low values)?
Its normalized growth is 0.914.

What about the normalized growth (S. cerevisiae deletion strains, locus YLR371W, strain rom2, hits give low values) of the same compound?
Its normalized growth is 1.01.

And the normalized growth (S. cerevisiae deletion strains, locus YLR384C, strain iki3, hits give low values)?
The normalized growth was 1.01.

What about the normalized growth (S. cerevisiae deletion strains, locus YLR418C, strain cdc73, hits give low values) of the same compound?
Its normalized growth is 0.96.

And the normalized growth (S. cerevisiae deletion strains, locus YML016C, strain PPZ1, hits give low values)?
Its normalized growth is 1.

What about the normalized growth (S. cerevisiae deletion strains, locus YML032C, strain rad52, hits give low values) of the same compound?
The normalized growth was 1.01.

And the normalized growth (S. cerevisiae deletion strains, locus YML120C, strain ndi1, hits give low values)?
Its normalized growth is 1.02.

What about the normalized growth (S. cerevisiae deletion strains, locus YML124C, strain tub3, hits give low values) of the same compound?
Its normalized growth is 1.02.

And the normalized growth (S. cerevisiae deletion strains, locus YMR058W, strain fet3, hits give low values)?
Its normalized growth is 1.

And the normalized growth (S. cerevisiae deletion strains, locus YMR078C, strain ctf18, hits give low values)?
The normalized growth was 1.02.

And the normalized growth (S. cerevisiae deletion strains, locus YMR125W, strain sto1, hits give low values)?
The normalized growth was 0.992.

And the normalized growth (S. cerevisiae deletion strains, locus YMR129W, hits give low values)?
The normalized growth was 1.02.

What about the normalized growth (S. cerevisiae deletion strains, locus YMR205C, strain PFK2, hits give low values) of the same compound?
Its normalized growth is 0.963.

And the normalized growth (S. cerevisiae deletion strains, locus YMR223W, strain ubp8, hits give low values)?
Its normalized growth is 0.986.

What about the normalized growth (S. cerevisiae deletion strains, locus YMR231W, strain pep5, hits give low values) of the same compound?
The normalized growth was 1.01.

And the normalized growth (S. cerevisiae deletion strains, locus YMR263W, strain SAP30, hits give low values)?
Its normalized growth is 1.

And the normalized growth (S. cerevisiae deletion strains, locus YMR307W, strain GAS1, hits give low values)?
Its normalized growth is 0.966.

And the normalized growth (S. cerevisiae deletion strains, locus YNL067W, strain RPL9B, hits give low values)?
The normalized growth was 1.01.

And the normalized growth (S. cerevisiae deletion strains, locus YNL071W, strain lat1, hits give low values)?
The normalized growth was 0.998.

What about the normalized growth (S. cerevisiae deletion strains, locus YNL128W, strain TEP1, hits give low values) of the same compound?
Its normalized growth is 1.01.

And the normalized growth (S. cerevisiae deletion strains, locus YNL153C, strain GIM3, hits give low values)?
Its normalized growth is 0.995.

And the normalized growth (S. cerevisiae deletion strains, locus YNL183C, strain NPR1, hits give low values)?
The normalized growth was 0.999.

And the normalized growth (S. cerevisiae deletion strains, locus YNL209W, strain ssb2, hits give low values)?
The normalized growth was 0.995.

And the normalized growth (S. cerevisiae deletion strains, locus YNL233W, strain BNI4, hits give low values)?
The normalized growth was 0.995.

What about the normalized growth (S. cerevisiae deletion strains, locus YNL248C, strain rpa49, hits give low values) of the same compound?
The normalized growth was 1.01.

And the normalized growth (S. cerevisiae deletion strains, locus YNL250W, strain rad50, hits give low values)?
The normalized growth was 1.02.

What about the normalized growth (S. cerevisiae deletion strains, locus YNL271C, strain bni1, hits give low values) of the same compound?
The normalized growth was 1.01.

And the normalized growth (S. cerevisiae deletion strains, locus YNL298W, strain CLA4, hits give low values)?
The normalized growth was 1.01.

What about the normalized growth (S. cerevisiae deletion strains, locus YNL307C, strain MCK1, hits give low values) of the same compound?
Its normalized growth is 0.902 (active).

What about the normalized growth (S. cerevisiae deletion strains, locus YNL322C, strain KRE1 (second series), hits give low values) of the same compound?
The normalized growth was 1.01.

And the normalized growth (S. cerevisiae deletion strains, locus YNL322C, strain KRE1, hits give low values)?
The normalized growth was 1.02.

What about the normalized growth (S. cerevisiae deletion strains, locus YNR049C, strain mso1, hits give low values) of the same compound?
Its normalized growth is 0.991.

What about the normalized growth (S. cerevisiae deletion strains, locus YNR052C, strain pop2, hits give low values) of the same compound?
The normalized growth was 0.968.

What about the normalized growth (S. cerevisiae deletion strains, locus YOL006C, strain TOP1, hits give low values) of the same compound?
Its normalized growth is 0.632.

What about the normalized growth (S. cerevisiae deletion strains, locus YOL012C, strain htz1) of the same compound?
The normalized growth was 0.904.

And the normalized growth (S. cerevisiae deletion strains, locus YOL147C, strain pex11, hits give low values)?
The normalized growth was 1.01.

And the normalized growth (S. cerevisiae deletion strains, locus YOR001W, strain rrp6, hits give low values)?
Its normalized growth is 1.

What about the normalized growth (S. cerevisiae deletion strains, locus YOR061W, strain CKA2, hits give low values) of the same compound?
Its normalized growth is 0.993.

And the normalized growth (S. cerevisiae deletion strains, locus YOR069W, strain VPS5, hits give low values)?
Its normalized growth is 1.01.

And the normalized growth (S. cerevisiae deletion strains, locus YOR070C, strain gyp1, hits give low values)?
Its normalized growth is 1.

What about the normalized growth (S. cerevisiae deletion strains, locus YOR080W, strain dia2, hits give low values) of the same compound?
The normalized growth was 0.995.

And the normalized growth (S. cerevisiae deletion strains, locus YOR083W, strain WHI5, hits give low values)?
The normalized growth was 0.968.

And the normalized growth (S. cerevisiae deletion strains, locus YOR106W, strain vam3, hits give low values)?
Its normalized growth is 0.961.

And the normalized growth (S. cerevisiae deletion strains, locus YOR136W, strain idh2, hits give low values)?
Its normalized growth is 0.999.

And the normalized growth (S. cerevisiae deletion strains, locus YOR144C, strain elg1, hits give low values)?
The normalized growth was 1.01.

What about the normalized growth (S. cerevisiae deletion strains, locus YOR184W, strain ser1, hits give low values) of the same compound?
The normalized growth was 1.02.

What about the normalized growth (S. cerevisiae deletion strains, locus YOR231W, strain MKK1, hits give low values) of the same compound?
The normalized growth was 0.974.

What about the normalized growth (S. cerevisiae deletion strains, locus YOR265W, strain rbl2, hits give low values) of the same compound?
The normalized growth was 0.984.

And the normalized growth (S. cerevisiae deletion strains, locus YOR270C, strain vph1, hits give low values)?
The normalized growth was 0.723 (active).

What about the normalized growth (S. cerevisiae deletion strains, locus YOR290C, strain snf2, hits give low values) of the same compound?
The normalized growth was 0.937.

What about the normalized growth (S. cerevisiae deletion strains, locus YOR316C, strain cot1, hits give low values) of the same compound?
Its normalized growth is 1.01.

What about the normalized growth (S. cerevisiae deletion strains, locus YPL051W, strain arl3, hits give low values) of the same compound?
The normalized growth was 0.982.

What about the normalized growth (S. cerevisiae deletion strains, locus YPL055C, strain LGE1, hits give low values) of the same compound?
The normalized growth was 0.975.

What about the normalized growth (S. cerevisiae deletion strains, locus YPL078C, strain atp4, hits give low values) of the same compound?
Its normalized growth is 0.974.

What about the normalized growth (S. cerevisiae deletion strains, locus YPL106C, strain sse1, hits give low values) of the same compound?
The normalized growth was 0.984.

What about the normalized growth (S. cerevisiae deletion strains, locus YPL240C, strain hsp82, hits give low values) of the same compound?
Its normalized growth is 1.01.

And the normalized growth (S. cerevisiae deletion strains, locus YPL241C, strain CIN2, hits give low values)?
Its normalized growth is 1.

And the normalized growth (S. cerevisiae deletion strains, locus YPL256C, strain CLN2, hits give low values)?
The normalized growth was 1.02.

What about the normalized growth (S. cerevisiae deletion strains, locus YPR119W, strain clb2, hits give low values) of the same compound?
The normalized growth was 1.01.

What about the normalized growth (S. cerevisiae deletion strains, locus YPR141C, strain kar3, hits give low values) of the same compound?
Its normalized growth is 1.02.

What about the normalized growth (S. cerevisiae deletion strains, locus YPR163C, strain tif3, hits give low values) of the same compound?
Its normalized growth is 0.987.

And the normalized growth (S. cerevisiae deletion strains, locus YPR167C, strain met16, hits give low values)?
Its normalized growth is 1.01.

What about the normalized growth (S. cerevisiae deletion strains, strain wtn01, hits give low values) of the same compound?
Its normalized growth is 1.

What about the normalized growth (S. cerevisiae strains, strain wild type, hits give low values) of the same compound?
Its normalized growth is 0.981.

— PubChem BioAssay AID1159580 (chemical genetic matrix, 2015)
